# “And” between values parts separate entries of the source, which are not always exact repeats. Identical values can stand only once. The source made the active and inactive calls. Rule for the calls: active = hit-call score of the fitted dose curve at least 0.9, where 1 is the maximum; inactive = score below 0.9.
# Experiment: BSK_3C_TissueFactor: BioMAP Diversity Plus: 3C Assay for Tissue Factor Biomarker Activity (AID 2282997)
# Conditions: BioMAP 3C HUVEC, tissue factor biomarker readout; actives raise or lower the signal
# Experimental: BSK_3C is a cell-based, multiplexed-readout assay that uses umbilical vein endothelium, a human vascular primary cell, with measurements taken at 24 hours after chemical dosing in a 96-well plate.BSK_3C_TissueFactor is an assay component measured in the BSK_3C assay. It measures Tissue Factor antibody related to regulation of gene expression using ELISA technology.Data from the assay component BSK_3C_TissueFactor was analyzed into 1 assay endpoint. This assay endpoint, BSK_3C_TissueFactor, was analyzed with bidirectional fitting relative to DMSO as the negative control and baseline of activity. Using a type of binding reporter, gain or loss-of-signal activity can be used to understand changes in the signaling as they relate to the gene F3. Furthermore, this assay endpoint can be referred to as a primary readout, because this assay has produced multiple assay endpoints where this one serves a signaling function. To generalize the intended target to other relatable targets, this assay endpoint is annotated to the cytokine intended target family, where the subfamily is coagulation factor.
# The levels of cell surface (or secreted, indicated by the prefix "s") biomarker endpoints were measured by ELISA. Overt cytotoxicity to cells in confluent adherent cultures (all systems other than the BT system) was assessed by measuring total protein levels using sulforhodamine B (SRB) staining in parallel cultures at the time of biomarker measurements, indicated as SRB endpoints. For proliferation assays for adherent cell types, individual cell types are cultured at sub-confluence and relative cell numbers quantified by SRB staining at time points optimized for each system (48 h: 3C and CASM3C systems; 72 h: BT and HDF3CGF systems; 96 h: SAg system). SRB was performed by staining cells with 0.1% SRB after fixation with 10% TCA and reading wells at 560 nm.Viability and proliferation of PBMC (T cells) was quantified by Alamar Blue reduction for the SAg and BT systems. For PBMC viability (referred to as PBMC Cytotoxicity within the assay endpoint names), cells were plated (75,000/well in a 96-well plate) and then chemical samples added for 1 h before addition of activators, SEB and TSST-1 (20 ng/mL final concentration each). Cells were incubated for 90 h. Then, Alamar Blue (20 uL/well) (Invitrogen, Cat DAL1100) was added for 6 h, and the plates were read with a fluorescence microplate reader at 546/580 nm (excitation/emission). For PBMC proliferation, cells were plated and activated as above but incubated for only 16 h prior to addition of Alamar Blue. Plates were read after 6 h.
SMILES,AC50,outcome
O=C(Nc1ccc2[nH]ccc2c1)c1cc2cc(F)ccc2n1Cc1cccc(F)c1,8.59 µM (active),–
O=C1C2(Cl)C3(Cl)C4(Cl)C(Cl)(Cl)C5(Cl)C3(Cl)C1(Cl)C5(Cl)C24Cl (stereo not given),7.03 µM (active),–
COP(=S)(OC)Oc1c(Cl)cc(C)cc1Cl,–,inactive
NC(=O)O,–,inactive
O=C(O)C(Cl)(Cl)Cl,–,inactive
CCC(C)(C)c1ccc(O)c(C(C)(C)CC)c1,12 µM (active),–
C=C(C)C(=O)[O][Sn]([CH2]CCC)([CH2]CCC)[CH2]CCC,0.148 µM (active),–
Cn1sc(Cl)cc1=O,16.2 µM (active),–
Oc1c(I)cc(I)cc1I,–,inactive
BrCCBr,–,inactive
CC1(C)Cc2cccc(O)c2O1,–,inactive
NC(=S)Nc1ccccc1,–,inactive
O=[N+]([O-])c1ccc2c3c(cccc13)CC2,–,inactive
OCc1ccco1,–,inactive
CCOP(=S)(OCC)Oc1nc(Cl)c(Cl)cc1Cl,–,inactive
CC12CC1(C)C(=O)N(c1cc(Cl)cc(Cl)c1)C2=O (stereo not given),–,inactive
CC(C)CCCCCCOC(=O)c1ccccc1C(=O)OCCCCCCC(C)C,–,inactive
O=Cc1cccc(Oc2ccccc2)c1,–,inactive
ClC1=C(Cl)[C@]2(Cl)[C@H]3[C@H]([C@H]4C=C[C@H]3C4)[C@@]1(Cl)C2(Cl)Cl,2.35 µM (active),–
Nc1ccc(-c2ccc(N)c(Cl)c2)cc1Cl,–,inactive

SMILES,AC50,outcome
CCCCCCCCc1ccc(O)cc1,32.2 µM (active),–
COC(=O)c1sccc1S(=O)(=O)NC(=O)Nc1nc(C)nc(OC)n1,–,inactive
CCC(=O)C(CC(C)N(C)C)(c1ccccc1)c1ccccc1 (stereo not given),–,inactive
CC(C)(C)CC(C)(C)c1ccc(O)cc1,7.99 µM (active),–
CCOP(=S)(OCC)SCCS(=O)(=O)CC,–,inactive
COC[C@H](C)N(C(=O)CCl)c1c(C)csc1C,–,inactive
O=C(O)C(F)(F)C(F)(F)C(F)(F)C(F)(F)C(F)(F)C(F)(F)F,–,inactive
CCOP(=S)(OCC)Oc1ccc(S(C)=O)cc1 (stereo not given),–,inactive
CC(=O)C(Cl)C(=O)N(C)C (stereo not given),5.13 µM (active),–
Nc1cccc2ccccc12,12.4 µM (active),–
CC(=O)[O][Hg][c]1ccccc1,2.59 µM (active),–
COP(=S)(OC)Oc1cc(Cl)c(Cl)cc1Cl,2.21 µM (active),–
O=S(=O)(c1ccc(Cl)cc1)c1ccc(Cl)cc1,–,inactive
COc1cc(-c2ccc(N)c(OC)c2)ccc1N,4.68 µM (active) and 3.97 µM (active),–
CC(C)(c1ccccc1)c1ccc(O)c(C(C)(C)c2ccccc2)c1,11.7 µM (active),–
CCSC(C)CC1CC(=O)C(C(CC)=NOC/C=C/Cl)=C(O)C1 (stereo not given),–,inactive
CC(C)(C)c1cc(O)ccc1O,–,inactive
Oc1ccc(-c2ccccc2)cc1,20 µM (active),–
C=CC(=O)OCCCCCC(C)C,–,inactive
CC(=O)OC(c1ccccc1)C(Cl)(Cl)Cl (stereo not given),–,inactive

# — PubChem BioAssay (EPA / NIEHS)
